In PubChem BioAssay (EPA / NIEHS):
The source made the active and inactive calls. The calls were made as follows: active = hit-call score of the fitted dose curve at least 0.9, where 1 is the maximum; inactive = score below 0.9.

Assays:
[1] = ATG_CRE_CIS: Attagene CIS-FACTORIAL HepG2 Assay for human cAMP Responsive Element (CRE) binding protein 3 (AID 2282926); settings: HepG2 CRE cis-reporter, Attagene multiplexed mRNA; actives raise or lower the signal
Method in brief: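 Readout: fluorescently labelled reporter transcripts resolved by capillary electrophoresis after RT-PCR, taken 24 h post-dosing in transfected HepG2. Endogenous transcription factor activity drives each cis-element reporter; gain or loss of signal fitted relative to DMSO control.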

[2] = molecular target: CCAAT/enhancer-binding protein beta (Homo sapiens) (UniProt P17676); experiment: ATG_C_EBP_CIS: Attagene CIS-FACTORIAL HepG2 Assay for human CCAAT/Enhancer Binding Protein (C/EBP) beta (AID 2282927); settings: HepG2 Attagene cis-factorial transcription factor reporter; actives raise or lower the signal
CCAAT/enhancer-binding protein beta (Homo sapiens), sequence (P17676 whole entry, looked up, the tested form may be a part): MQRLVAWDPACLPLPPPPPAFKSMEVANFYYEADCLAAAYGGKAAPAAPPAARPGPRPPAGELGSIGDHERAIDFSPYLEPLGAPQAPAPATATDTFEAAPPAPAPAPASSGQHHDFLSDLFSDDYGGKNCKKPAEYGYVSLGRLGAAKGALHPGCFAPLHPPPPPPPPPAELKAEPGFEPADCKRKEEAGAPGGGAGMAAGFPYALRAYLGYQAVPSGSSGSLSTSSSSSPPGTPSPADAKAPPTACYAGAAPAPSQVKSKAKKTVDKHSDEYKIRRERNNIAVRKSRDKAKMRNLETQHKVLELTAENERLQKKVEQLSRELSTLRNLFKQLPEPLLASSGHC
Method in brief: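 Chemical-treated HepG2 cells (24 h) bearing cis-regulated reporter constructs were processed for total RNA, then reverse transcription, PCR amplification, fluorescent primer extension and fragment analysis; gain- and loss-of-signal were fitted against DMSO.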

[3] = ATG_CMV_CIS: Attagene CIS-FACTORIAL HepG2 Assay for human CMV (Internal Marker) (AID 2282928); settings: HepG2 CMV promoter reporter, transcription factor profiling; actives raise or lower the signal;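 also: endpoint acts as a background internal control marker rather than a target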
Method in brief: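 24 h chemical treatment, HepG2 with transient multi-reporter transfection; RNA → oligo(dT) RT → PCR → 6-FAM extension → HpaI digest → CE fluorescence. Bidirectional fit, DMSO negative control.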

[4] = ATG_DR4_LXR_CIS: Attagene CIS-FACTORIAL HepG2 Assay for human Liver X Receptor (LXR), DR4 submotif (AID 2282929); settings: HepG2 Attagene DR4 cis-reporter, mRNA transcription; actives raise or lower the signal
Method in brief: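 DR4 cis-reporter in HepG2, 24 h exposure. Detection: RT-PCR, 6-FAM labelling, CE fragment analysis. Endpoint fitted bidirectionally, DMSO = baseline.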

[5] = molecular target: Aryl hydrocarbon receptor (Homo sapiens) (UniProt P35869); experiment: ATG_Ahr_CIS: Attagene CIS-FACTORIAL HepG2 Assay for human Aryl Hydrocarbon Receptor (Ahr) (AID 2282930); settings: HepG2 AhR cis-factorial reporter transcription; actives raise or lower the signal
Aryl hydrocarbon receptor (Homo sapiens), sequence (P35869 whole entry, looked up): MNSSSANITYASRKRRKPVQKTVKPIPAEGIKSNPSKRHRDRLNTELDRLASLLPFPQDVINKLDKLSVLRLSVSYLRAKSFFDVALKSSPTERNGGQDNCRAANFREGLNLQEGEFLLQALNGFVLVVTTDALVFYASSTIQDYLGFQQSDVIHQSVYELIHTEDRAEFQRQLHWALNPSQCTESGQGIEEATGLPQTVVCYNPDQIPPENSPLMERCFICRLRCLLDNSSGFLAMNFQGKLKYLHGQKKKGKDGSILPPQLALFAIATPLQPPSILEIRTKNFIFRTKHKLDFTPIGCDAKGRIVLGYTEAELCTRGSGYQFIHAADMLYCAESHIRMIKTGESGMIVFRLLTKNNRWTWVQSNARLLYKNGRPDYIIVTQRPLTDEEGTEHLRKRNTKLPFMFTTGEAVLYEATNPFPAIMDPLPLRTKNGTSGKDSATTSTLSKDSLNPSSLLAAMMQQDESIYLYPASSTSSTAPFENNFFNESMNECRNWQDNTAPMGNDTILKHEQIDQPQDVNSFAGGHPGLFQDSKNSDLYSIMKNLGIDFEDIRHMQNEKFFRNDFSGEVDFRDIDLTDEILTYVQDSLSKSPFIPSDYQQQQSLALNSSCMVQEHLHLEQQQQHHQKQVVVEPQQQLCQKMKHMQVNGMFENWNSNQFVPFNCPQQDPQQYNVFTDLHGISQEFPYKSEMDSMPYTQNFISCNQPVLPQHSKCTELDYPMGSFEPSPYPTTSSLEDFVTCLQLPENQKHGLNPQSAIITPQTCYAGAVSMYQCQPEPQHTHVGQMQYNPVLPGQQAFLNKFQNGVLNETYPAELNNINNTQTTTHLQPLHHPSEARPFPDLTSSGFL
Method in brief: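 Following 24 h of chemical dosing, transfected HepG2 liver cells with cis-driven reporter units were lysed for RNA; reporter mRNA was quantified via RT-PCR and capillary electrophoresis, and responses fitted bidirectionally from DMSO.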

[6] = ATG_AP_2_CIS: Attagene CIS-FACTORIAL HepG2 Assay for human Activator Protein 2 (AP-2) (AID 2282932); settings: HepG2 AP-2 cis-reporter, Attagene transcription factor profiling; actives raise or lower the signal
Method in brief: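 Cells (HepG2) transfected with promoter-driven reporter constructs, treated 24 h. Total RNA reverse-transcribed, reporter cDNA PCR-amplified, FAM-labelled by primer extension, digested, resolved by capillary electrophoresis. Activity fitted both directions versus DMSO.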

[7] = molecular target: Transcription factor E2F1 (Homo sapiens) (UniProt Q01094); experiment: ATG_E2F_CIS: Attagene CIS-FACTORIAL HepG2 Assay for human E2F Transcription Factor 1 (AID 2282935); settings: HepG2 Attagene cis-reporter, E2F reporter RNA transcripts; actives raise or lower the signal
Transcription factor E2F1 (Homo sapiens), sequence (Q01094 whole entry, looked up): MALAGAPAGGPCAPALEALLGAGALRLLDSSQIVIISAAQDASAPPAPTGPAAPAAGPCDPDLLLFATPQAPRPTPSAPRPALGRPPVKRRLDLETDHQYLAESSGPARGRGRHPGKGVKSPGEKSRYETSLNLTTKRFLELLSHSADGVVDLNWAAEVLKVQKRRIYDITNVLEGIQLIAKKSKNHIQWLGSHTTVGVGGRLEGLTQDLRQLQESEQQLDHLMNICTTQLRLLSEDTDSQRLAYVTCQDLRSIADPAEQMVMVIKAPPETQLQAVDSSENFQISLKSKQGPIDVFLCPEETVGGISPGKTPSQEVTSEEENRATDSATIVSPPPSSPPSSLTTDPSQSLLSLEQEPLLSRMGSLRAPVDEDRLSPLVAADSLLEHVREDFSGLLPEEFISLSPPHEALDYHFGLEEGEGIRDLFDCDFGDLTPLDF
Method in brief: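 First, HepG2 cells were transfected with reporter transcription units. Next, they were dosed for 24 h. Then RNA was isolated, converted to cDNA, PCR-amplified, FAM-labeled, HpaI-digested and analyzed by capillary electrophoresis.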

[8] = ATG_E_Box_CIS: Attagene CIS-FACTORIAL HepG2 Assay for human Enhancer Box (E-box) (AID 2282936); settings: HepG2 E-box cis-reporter transcription, actives raise or lower the signal
Method in brief: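 Endogenous transcription factor activity was sensed in human HepG2 liver cells through transfected cis-promoter reporter units. After 24 h of dosing, total RNA was reverse-transcribed and reporter cDNA resolved by capillary electrophoresis.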

[9] = ATG_M_61_CIS: Attagene CIS-FACTORIAL HepG2 Assay for M61 Transcription Factor (Internal Marker) (AID 2282937); settings: HepG2 Attagene CIS-FACTORIAL M61 internal marker reporter; actives raise or lower the signal
Method in brief: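 Background-control endpoint: HepG2 cells with cis-regulated reporter constructs, 24 h exposure, reporter mRNA detected via fluorescent primer extension and capillary electrophoresis; values from bidirectional fitting with DMSO baseline.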

[10] = ATG_EGR_CIS: Attagene CIS-FACTORIAL HepG2 Assay for human Early Growth Response 1 (EGR1) (AID 2282938); settings: HepG2 Attagene CIS-FACTORIAL EGR reporter mRNA; actives raise or lower the signal
Method in brief: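 Endpoint derived by bidirectional fitting versus DMSO vehicle. Method: cis-promoter reporter units transfected into HepG2, 24 h dosing, RNA isolation, RT-PCR with 6-FAM primer extension and HpaI digestion, then capillary electrophoresis fluorescence detection.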

[11] = ATG_M_19_CIS: Attagene CIS-FACTORIAL HepG2 Assay for M19 Transcription Factor (Internal Marker) (AID 2282939); settings: HepG2 Attagene CIS-FACTORIAL M19 internal marker reporter; actives raise or lower the signal
Method in brief: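 Background-control endpoint from a multiplexed HepG2 reporter panel. Cells carrying cis-regulated reporter constructs are treated 24 h, then reporter transcripts are amplified, fluorescently labelled and sized by capillary electrophoresis. DMSO defines baseline.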

[12] = ATG_ERE_CIS: Attagene CIS-FACTORIAL HepG2 Assay for Estrogen Response Element (ERE) (AID 2282940); settings: HepG2 ERE cis-reporter, Attagene RNA transcript; actives raise or lower the signal
Method in brief: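 Cells used were human hepatoma HepG2, transfected with multiple reporter transcription units under cis-regulatory promoters. Reporter mRNA, read 24 h post-dosing via fluorescent RT-PCR products on capillary electrophoresis, was fitted bidirectionally relative to DMSO.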

[13] = ATG_Ets_CIS: Attagene CIS-FACTORIAL HepG2 Assay for human Erythroblast Transformation Specific (ETS) (AID 2282941); settings: HepG2 ETS cis-reporter transcription, actives raise or lower the signal
Method in brief: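 Cis-regulated reporter mRNA induction in HepG2 (transient transfection), 24 h exposure, RT-PCR plus capillary electrophoresis detection; DMSO serves as negative control and baseline.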

[14] = molecular target: Hepatocyte nuclear factor 3-beta (Homo sapiens) (UniProt Q9Y261); experiment: ATG_FoxA2_CIS: Attagene CIS-FACTORIAL HepG2 Assay for human Forkhead box A2 (FOXA2) (AID 2282942); settings: HepG2 cis-reporter transcription factor activity, 24 h; actives raise or lower the signal
Hepatocyte nuclear factor 3-beta (Homo sapiens), sequence (Q9Y261 whole entry, looked up): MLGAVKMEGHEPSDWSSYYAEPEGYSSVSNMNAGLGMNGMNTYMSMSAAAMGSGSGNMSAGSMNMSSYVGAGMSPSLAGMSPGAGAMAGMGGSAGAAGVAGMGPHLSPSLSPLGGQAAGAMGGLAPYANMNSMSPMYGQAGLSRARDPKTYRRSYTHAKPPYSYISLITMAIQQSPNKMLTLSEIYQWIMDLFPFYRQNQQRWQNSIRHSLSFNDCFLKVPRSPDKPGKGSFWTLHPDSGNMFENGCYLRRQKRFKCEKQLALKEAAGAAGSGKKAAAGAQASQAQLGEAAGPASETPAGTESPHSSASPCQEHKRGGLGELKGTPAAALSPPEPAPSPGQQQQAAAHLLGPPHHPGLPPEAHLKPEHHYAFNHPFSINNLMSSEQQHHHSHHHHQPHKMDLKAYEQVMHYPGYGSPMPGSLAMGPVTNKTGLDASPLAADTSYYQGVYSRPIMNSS
Method in brief: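 Measured: reporter mRNA induction or loss in HepG2 transiently carrying multiple cis-regulated reporter units, 24 h after dosing. Quantified by RT-PCR plus capillary electrophoresis, normalised to DMSO.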

[15] = ATG_FoxO_CIS: Attagene CIS-FACTORIAL HepG2 Assay for human Forkhead box O (FoxO) (AID 2282943); settings: HepG2 Attagene cis-reporter, FoxO element, mRNA; actives raise or lower the signal
Method in brief: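 24 h chemical exposure, HepG2 with transient cis-MRTU transfection. RNA extraction, oligo(dT) RT, reporter-specific PCR, primer-extension labelling, HpaI digestion, CE fragment analysis; bidirectional fit, DMSO baseline.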

[16] = ATG_GATA_CIS: Attagene CIS-FACTORIAL HepG2 Assay for human GATA Binding Protein (AID 2282944); settings: HepG2 GATA cis-element reporter, Attagene multiplex mRNA; actives raise or lower the signal
Method in brief: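 Endogenous transcription factor activity was captured through cis-promoter-driven reporters in transfected HepG2 cells. After 24 h exposure, reporter transcripts were quantified by RT-PCR with fluorescent capillary electrophoresis, and responses fitted both directions against DMSO.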

[17] = ATG_GLI_CIS: Attagene CIS-FACTORIAL HepG2 Assay for human Zinc Finger Protein GLI1 (AID 2282945); settings: HepG2, Attagene cis-factorial reporter mRNA, GLI element; actives raise or lower the signal
Method in brief: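 HepG2 cells transiently transfected with cis-promoter multiplexed reporter units report endogenous transcription factor activity. After 24 h chemical exposure, reporter mRNA was quantified by RT-PCR, 6-FAM labelling, HpaI digestion and capillary electrophoresis, with bidirectional fitting against DMSO.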

[18] = ATG_BRE_CIS: Attagene CIS-FACTORIAL HepG2 Assay for human Bone Morphogenetic Protein (BMP) Response Element (BRE) (AID 2282933); settings: HepG2 BMP response element reporter, Attagene transcription factor profiling; actives raise or lower the signal
Method in brief: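 Endogenous transcription factor activity at a BMP response element was monitored in transfected HepG2 cells 24 h after dosing. Fluorescent RT-PCR products were resolved by capillary electrophoresis, and activity was fitted in both directions versus DMSO.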

Measured: AC50

O=P(c1ccccc1)(c1ccccc1)c1ccccc1
active: [4] 58.6 µM
not listed: [18]
inactive: all other assays above

O=C(Nc1ccccc1)c1cc([N+](=O)[O-])ccc1Cl
active: [1] 5.81 µM | [4] 100 µM | [5] 18.4 µM | [18] 49.9 µM | [10] 25.1 µM
not listed: [8] | [14]
inactive: all other assays above

Cc1ccc(C(=O)c2cc(O)c(O)c([N+](=O)[O-])c2)cc1
active: [3] 26.3 µM | [6] 27.2 µM | [18] 56 µM | [8] 27 µM
not listed: [12]
inactive: all other assays above

CCCCCCC#CC(=O)OC
not listed: [11] | [12]
inactive: all other assays above
